Reference: PubChem BioAssay (NCATS)
Values joined by “and” are separate entries in the source; they are usually repeats but may differ in a detail not shown here. Equal values may be shown once. A number with no mark means an inactive call. Inconclusive results are not listed. A call without a number means that no potency is given here. Active and inactive are the calls of the source. Unless noted, calls come from the whole dose curve; as a rule, active = well fitted curve in the direction sought with a large enough effect; inconclusive = small, poorly fitted or top-dose-only effect, or another doubt; inactive = no such curve, though single readings can be large; an effect the other way counts as inactive or inconclusive.

Tests used:
[1] = Primary qHTS for small molecule stabilizers of the endoplasmic reticulum resident proteome: Secreted ER Calcium Modulated Protein (SERCaMP) assay (AID 1508630)
How it was run: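 The SH-SY5Y reporter protocol was run at 3 concentrations up to 38.3 uM (primary) or 11 concentrations (follow-up): 16 h compound, 100 nM thapsigargin for 4 h, then extracellular luciferase luminescence.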

[2] = Primary qHTS for inhibitors of nuclear receptor binding SET domain protein 2 (NSD2) in an isogenic RCH-ACV NSD2 p.E1099K mutant (9B) (AID 1645876); note: nearly all actives have a fitted effect of over 70% in size; note: potency is the fitted concentration of half-maximal effect
[3] = Confirmatory qHTS for small molecule stabilizers of the endoplasmic reticulum resident proteome: Secreted ER Calcium Modulated Protein (SERCaMP) assay (AID 1508628); note: nearly all actives have a fitted effect of over 40% in size; note: potency is the fitted concentration of half-maximal effect
How it was run: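 Reporter secretion upon ER calcium depletion (100 nM thapsigargin, 4 h, 37C) is measured as medium luminescence with coelenterazine, after 16 h compound pretreatment of SH-SY5Y-GLuc-SERCaMP cells; primary at three concentrations up to 38.3 uM, follow-up at 11 (up to 76.6 uM).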

[4] = Primary qHTS for inhibitors of nuclear receptor binding SET domain protein 2 (NSD2) in an RCH-ACV wild type WT cells (2C) (AID 1645877); note: nearly all actives have a fitted effect of over 70% in size; note: potency is the fitted concentration of half-maximal effect
[5] = target: Calcium and integrin-binding protein 1 (Homo sapiens) (UniProt Q99828); assay: Primary qHTS for Identification of Calcium Integrin Binding Protein 1 (CIB1) Competitor (AID 1508620); note: potency is the fitted concentration of half-maximal effect;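 for activity change, negative = inhibition: GST tagged CIB1 binding a fluorescein labelled alphaIIb integrin peptide tracer; top concentration of the series differs between compounds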
How it was run: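 Fluorescence polarization competition: CIB1-GST (1 uM final) preincubated with compound 15 min at room temperature, then FITC-labeled alphaIIb peptide (100 nM final) added for another 15 min. Polarization read at Ex 480/Em 540.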

[6] = target: Cytochrome P450 2D6 (Homo sapiens) (UniProt P10635); assay: Cytochrome P450 family 2 subfamily D member 6 (CYP2D6) small molecule antagonists: luciferase biochemical (cell-free) qHTS assay (AID 1645840; active = well fitted curve in the direction sought with a large enough effect in the repeat runs; an effect the other way counts as inactive or inconclusive; note: series mostly up to about 57 µM; nearly all actives have a fitted effect of over 55% in size)
How it was run: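 P450-Glo CYP2D6 system: proluciferin substrate converted by enzyme to luciferin, read by luminescence proportional to activity. Enzyme-substrate mix with compound 10 min at room temperature, then NADPH regeneration 1 h before detection reagent.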

[7] = target: Cytochrome P450 2C9 (Homo sapiens) (UniProt P11712); assay: Cytochrome P450 family 2 subfamily C member 9 (CYP2C9) small molecule antagonists: luciferase biochemical (cell-free) qHTS assay (AID 1645842; active = well fitted curve in the direction sought with a large enough effect in the repeat runs; an effect the other way counts as inactive or inconclusive; note: nearly all actives have a fitted effect of over 55% in size; note: potency is the fitted concentration of half-maximal effect; for activity change, negative = inhibition: series mostly up to about 57 µM)
How it was run: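 P450-Glo CYP2C9 system: proluciferin substrate with enzyme in mix containing 0.4% BSA, 10 min at room temperature, then NADPH regeneration solution added and incubated 1 h at 37C. Detection reagent stopped reaction; luminescence read after 20 min as RLU.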

[8] = Primary qHTS for inhibitors of La Crosse Virus (LACV) - induced cell death in SH-SY5Y cells (AID 1508616);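 note: top concentration of the series differs between compounds; higher means more rescue of cells from virus-induced death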
How it was run: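 Rescue of virus-induced death was read as ATPLite luminescence after 6 days at 37C, scaled between DMSO wells with LACV and without virus. Cells were SH-SY5Y, 6000/well, infected at 0.01 MOI after compound addition.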

[9] = A High-Content qHTS Against Drug Library for the Identification of Small Molecules that Inhibit DYT1 Early Onset Primary Dystonia-Associated Cell Pathology (AID 1645839; calls by dose curve; note: series mostly up to about 46 µM)
How it was run: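 Induced EGFP-delE TorsinA cells are imaged after 48 h of compound treatment. Punctate fusion-protein distribution gives the %pathology value, while nuclei counts flag toxicity. Wild-type EGFP-hTOR1A cells define the normal pattern.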

[10] = target: Calcium and integrin-binding protein 1 (Homo sapiens) (UniProt Q99828); assay: Confirmatory qHTS for Identification of Calcium Integrin Binding Protein 1 (CIB1) Competitor (AID 1508617); conditions: CIB1 binding competition assay, biochemical qHTS; note: potency is the fitted concentration of half-maximal effect; nearly all actives have a fitted effect of over 65% in size
How it was run: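 Fluorescence polarization competition: CIB1-GST (1 uM final) in 5 mM HEPES pH 7.4, 125 mM NaCl, 5 mM CaCl2, 0.01% Tween20 preincubated 15 min RT with compound (up to 114 uM), then FITC-alphaIIb peptide (100 nM) added, 15 min RT.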

[11] = Validation qHTS assay for inhibitors of Activation Induced Cytidine Deaminase (AID): UDG Counterscreen signal (AID 1347427)
How it was run: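 Fluorescence at 560 nm excitation, 665 nm emission reports UDG signal after 250 mM NaOH (2x) addition and 30 min. Enzymes (AID 1 uM, UDG 2 U/mL, at 4/3x) preincubated 10 min with compound, then 4 h with 4x 250 nM DJC20/DJC23 substrate at room temperature.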

[12] = target: Single-stranded DNA cytosine deaminase (Homo sapiens) (UniProt Q9GZX7); assay: Validation qHTS assay for inhibitors of Activation Induced Cytidine Deaminase (AID): AID signal (AID 1347429)
How it was run: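 Compounds (final up to 114 uM) preincubated with AID plus UDG; 250 nM DJC20/DJC23 substrate mix (4x stock) added, 4 hr at room temperature, then NaOH, 30 min. Read 1 fluorescence at 540 nm excitation, 590 nm emission.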

[13] = target: Calcium and integrin-binding protein 1 (Homo sapiens) (UniProt Q99828); assay: Validation qHTS for Identification of Calcium Integrin Binding protein 1 (CIB1) Competitor (AID 1508618)
How it was run: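 CIB1-GST (1 uM final) in 5 mM HEPES pH 7.4, 125 mM NaCl, 5 mM CaCl2, 0.01% Tween20 was preincubated 15 min at room temperature with compound (up to 114 uM), then FITC-alphaIIb peptide (100 nM) added for 15 min; fluorescence polarization read.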

[14] = target: Papain (Carica papaya) (UniProt P00784); assay: Primary qHTS assay for inhibitors of the protease papain (AID 1645873);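 note: papain turnover of Z-FR-AMC read as the AMC fluorescence gain over 10 min; series mostly up to about 50 µM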
[15] = target: Rap guanine nucleotide exchange factor 3 (Homo sapiens) (UniProt O95398); assay: Confirmatory qHTS for antagonist of cAMP-regulated guanine nucleotide exchange factor 3 (EPAC1) (AID 1645880); note: nearly all actives have a fitted effect of over 55% in size
How it was run: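 Released BODIPY-GDP fluoresces less than Rap1-bound BODIPY-GDP; the signal is followed at 480/540 nm at 5-min intervals over 30 min, after 5 min at room temperature. Reactions contain 100 nM EPAC1, 250 nM RAP1B-BODIPY-GDP and 50 uM GDP; results are normalized to ATA and DMSO.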

[16] = target: Rap guanine nucleotide exchange factor 3 (Homo sapiens) (UniProt O95398); assay: Confirmatory qHTS for agonist of cAMP-regulated guanine nucleotide exchange factor 3 (EPAC1) (AID 1645881);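 note: EPAC1 catalysed release of BODIPY-GDP from Rap1B seen as fluorescence loss; nearly all actives have a fitted effect of over 75% in size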
[17] = Counterscreen qHTS for small molecule stabilizers of the endoplasmic reticulum resident proteome: GLuc-NoTag assay (AID 1508627); note: series mostly up to about 76 µM
How it was run: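 Secreted GLuc lacking the SERCaMP modification is measured in SH-SY5Y cells exposed to compound for 19 h and then to thapsigargin (100 nM, 4 h) to deplete ER calcium; hits retested at 11 concentrations, up to 76.6 uM.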

[18] = Cell Viability qHTS for small molecule stabilizers of the endoplasmic reticulum resident proteome (AID 1508629); conditions: cell viability counter-screen, 100 nM thapsigargin for final 4 h;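 note: human SH-SY5Y neuroblastoma cells carrying the GLuc-SERCaMP reporter; compound exposure about 46 h in total before the viability read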

Rap guanine nucleotide exchange factor 3 (Homo sapiens), sequence (O95398 whole entry, looked up): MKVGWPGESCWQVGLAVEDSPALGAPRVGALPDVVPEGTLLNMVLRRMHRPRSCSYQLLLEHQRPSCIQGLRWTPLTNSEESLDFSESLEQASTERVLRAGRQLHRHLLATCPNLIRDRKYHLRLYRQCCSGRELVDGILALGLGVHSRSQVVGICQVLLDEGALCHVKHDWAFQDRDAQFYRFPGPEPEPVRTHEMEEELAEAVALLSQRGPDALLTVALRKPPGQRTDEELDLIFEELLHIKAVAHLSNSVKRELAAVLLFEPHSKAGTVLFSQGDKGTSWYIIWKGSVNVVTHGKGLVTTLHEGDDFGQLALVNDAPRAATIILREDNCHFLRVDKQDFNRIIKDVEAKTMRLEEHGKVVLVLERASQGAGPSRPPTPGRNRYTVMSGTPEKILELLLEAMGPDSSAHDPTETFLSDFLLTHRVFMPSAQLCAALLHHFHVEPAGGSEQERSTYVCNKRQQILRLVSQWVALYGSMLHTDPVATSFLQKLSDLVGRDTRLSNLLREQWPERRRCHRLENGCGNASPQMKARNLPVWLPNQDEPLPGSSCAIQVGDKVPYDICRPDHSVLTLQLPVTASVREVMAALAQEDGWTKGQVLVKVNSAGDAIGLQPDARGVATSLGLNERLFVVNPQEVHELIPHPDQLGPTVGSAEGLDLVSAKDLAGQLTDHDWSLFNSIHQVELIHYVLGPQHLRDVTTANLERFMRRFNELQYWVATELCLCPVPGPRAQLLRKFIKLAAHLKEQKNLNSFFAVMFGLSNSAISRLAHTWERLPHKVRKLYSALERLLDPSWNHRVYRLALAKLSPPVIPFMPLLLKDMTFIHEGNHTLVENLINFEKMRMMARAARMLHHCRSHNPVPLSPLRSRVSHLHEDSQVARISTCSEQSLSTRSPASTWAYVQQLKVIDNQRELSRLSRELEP
Cytochrome P450 2C9 (Homo sapiens), sequence (P11712 whole entry, looked up): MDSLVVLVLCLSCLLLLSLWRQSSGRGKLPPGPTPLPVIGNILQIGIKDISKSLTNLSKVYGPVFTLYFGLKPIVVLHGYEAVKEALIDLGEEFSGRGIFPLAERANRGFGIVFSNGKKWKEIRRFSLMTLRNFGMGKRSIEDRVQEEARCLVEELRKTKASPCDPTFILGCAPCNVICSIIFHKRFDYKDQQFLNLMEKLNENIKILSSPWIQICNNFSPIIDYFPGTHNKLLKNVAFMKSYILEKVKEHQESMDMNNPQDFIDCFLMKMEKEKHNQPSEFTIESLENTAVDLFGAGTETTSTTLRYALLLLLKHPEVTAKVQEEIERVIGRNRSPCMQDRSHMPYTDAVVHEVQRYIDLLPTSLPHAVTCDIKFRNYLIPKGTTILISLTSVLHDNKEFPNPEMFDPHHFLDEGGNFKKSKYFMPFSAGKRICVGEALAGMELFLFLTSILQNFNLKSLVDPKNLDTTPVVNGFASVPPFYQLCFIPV
Cytochrome P450 2D6 (Homo sapiens), sequence (P10635 whole entry, looked up): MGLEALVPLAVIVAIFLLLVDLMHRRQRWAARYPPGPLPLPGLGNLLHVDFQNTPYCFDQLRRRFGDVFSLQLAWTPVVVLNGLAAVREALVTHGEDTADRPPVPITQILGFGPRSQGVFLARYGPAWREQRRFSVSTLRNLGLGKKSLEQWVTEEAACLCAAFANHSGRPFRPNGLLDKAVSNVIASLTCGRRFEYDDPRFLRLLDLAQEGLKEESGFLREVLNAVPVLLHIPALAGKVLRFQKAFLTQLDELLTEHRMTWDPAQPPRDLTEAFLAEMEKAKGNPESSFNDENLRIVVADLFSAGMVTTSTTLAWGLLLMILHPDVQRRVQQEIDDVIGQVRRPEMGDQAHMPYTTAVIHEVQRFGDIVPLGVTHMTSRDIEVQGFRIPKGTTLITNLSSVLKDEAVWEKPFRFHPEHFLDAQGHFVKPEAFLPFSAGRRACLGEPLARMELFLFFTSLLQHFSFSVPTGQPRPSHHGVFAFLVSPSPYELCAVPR
Calcium and integrin-binding protein 1 (Homo sapiens), sequence (Q99828 whole entry, looked up): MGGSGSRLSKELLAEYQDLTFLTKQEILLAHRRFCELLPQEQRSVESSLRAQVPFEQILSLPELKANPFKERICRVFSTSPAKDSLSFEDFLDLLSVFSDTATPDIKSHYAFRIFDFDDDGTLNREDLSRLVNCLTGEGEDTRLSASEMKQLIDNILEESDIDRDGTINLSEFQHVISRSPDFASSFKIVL
Single-stranded DNA cytosine deaminase (Homo sapiens), sequence (Q9GZX7 whole entry, looked up): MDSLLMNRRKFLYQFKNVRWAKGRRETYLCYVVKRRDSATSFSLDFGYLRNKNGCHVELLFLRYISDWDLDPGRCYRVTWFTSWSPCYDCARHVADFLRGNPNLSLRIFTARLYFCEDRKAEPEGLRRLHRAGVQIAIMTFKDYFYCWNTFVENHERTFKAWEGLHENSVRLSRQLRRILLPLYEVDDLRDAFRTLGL
Papain (Carica papaya), sequence (P00784 whole entry, looked up): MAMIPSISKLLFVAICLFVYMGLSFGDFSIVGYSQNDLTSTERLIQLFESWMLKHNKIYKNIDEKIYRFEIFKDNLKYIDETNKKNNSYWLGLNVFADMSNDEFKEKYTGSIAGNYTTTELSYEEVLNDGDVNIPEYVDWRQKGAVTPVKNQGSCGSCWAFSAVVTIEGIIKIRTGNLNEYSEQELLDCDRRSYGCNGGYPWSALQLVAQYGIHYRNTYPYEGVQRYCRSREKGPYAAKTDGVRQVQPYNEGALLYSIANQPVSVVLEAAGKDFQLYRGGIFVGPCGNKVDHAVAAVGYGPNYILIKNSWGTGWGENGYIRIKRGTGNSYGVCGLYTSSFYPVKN

In the case of O=C(O)c1ccc(NC2OC[C@@H](O)[C@H](O)[C@H]2O)cc1 (some centres not stated), the outcome [1] is reported as “inactive”.
O=C(O)CCC/C=C\C[C@@H]1[C@@H](/C=C/[C@@H](O)COc2cccc(Cl)c2)[C@H](O)C[C@@H]1O showed an activity change, negative = inhibition [1] of -16.6% [at 3.88 µM].
With CNC(=O)[C@H](Cc1c[nH]c2ccccc12)NC(=O)[C@@H](CC(=O)NO)CC(C)C the outcome [1] was “inactive” and the Potency [2] was “inactive”.
In the case of Cc1cc(-c2ccc(N=Nc3ccc4c(S(=O)(=O)O)cc(S(=O)(=O)O)c(N)c4c3O)c(C)c2)ccc1N=Nc1ccc2c(S(=O)(=O)O)cc(S(=O)(=O)O)c(N)c2c1O, the Potency [3] is reported as 31.6 µM (active).
For NC[C@H]1O[C@H](O[C@H]2[C@H](O)[C@@H](O[C@H]3O[C@H](CO)[C@@H](O)[C@H](N)[C@H]3O)[C@H](N)C[C@@H]2N)[C@H](N)C[C@@H]1O, the outcome [1] was “inactive”, the Potency [2] was “inactive” and the Potency [4] was “inactive”.
With C[C@H]1O[C@@H](O[C@H]2[C@@H](O)C[C@H](O[C@H]3[C@@H](O)C[C@H](O[C@H]4CC[C@@]5(C)[C@H](CC[C@@H]6[C@@H]5C[C@@H](O)[C@]5(C)[C@@H](C7=CC(=O)OC7)CC[C@]65O)C4)O[C@@H]3C)O[C@@H]2C)C[C@H](O)[C@@H]1O the Potency [5] was “inactive”, the Potency [6] was “inactive” and the Potency [7] was “inactive”. For the same molecule, the Potency [2] was 40.9 nM (active) and 66.1 nM (active) and the Potency [4] was 51.5 nM (active) and 118 nM (active).
In the case of CC(=O)Oc1cccc2c1C(=O)c1c(OC(C)=O)cc(C(=O)O)cc1C2=O, the outcome [8] is reported as “inactive”, the outcome [1] is reported as “inactive” and the outcome [9] is reported as “inactive”. The Potency [7] was “inactive”, the Potency [2] was “inactive” and the Potency [4] was “inactive”.
For O=P(O)(O)OP(=O)(O)O, the Potency [6] was “inactive”.
For C=C1CC[C@H](O)CC1=C/C=C1\CCC[C@]2(C)[C@@H]([C@H](C)/C=C/[C@H](C)C(C)C)CC[C@@H]12, the Potency [5] was “inactive”, the Potency [6] was “inactive” and the Potency [7] was 16.9 µM (active). The Potency [4] was 20.5 µM (active).
For C/C(=C\C(=O)OCCCCCCCCC(=O)O)C[C@@H]1OC[C@H](C[C@@H]2O[C@H]2[C@@H](C)[C@H](C)O)[C@@H](O)[C@H]1O, the Potency [5] was “inactive”.
In the case of O=C(O)CCC(=O)c1ccc(-c2ccccc2)cc1, the outcome [8] is reported as “inactive”, the Potency [5] is reported as “inactive” and the outcome [9] is reported as “inactive”. The Potency [7] was “inactive”, the Potency [2] was “inactive” and the Potency [4] was “inactive”.
In the case of CO[C@H]1C[C@@H]2CC[C@@H](C)[C@@](O)(O2)C(=O)C(=O)N2CCCC[C@H]2C(=O)O[C@H]([C@H](C)C[C@@H]2CC[C@@H](OC(=O)C(C)(CO)CO)[C@H](OC)C2)CC(=O)[C@H](C)/C=C(\C)[C@@H](O)[C@@H](OC)C(=O)[C@H](C)C[C@H](C)/C=C/C=C/C=C/1C, the Potency [5] is reported as “inactive”, the Potency [2] is reported as 204 nM (active) and the Potency [4] is reported as 0.574 µM (active).
For O=C(O)Cc1nn(Cc2ccc(Br)cc2F)c(=O)c2ccccc12, the outcome [1] was “inactive”.
For O=C1c2ccccc2C(=O)c2c1ccc(O)c2O, the outcome [8] was “inactive”, the Potency [10] was 17.8 µM (active) and the Potency [5] was 35.5 µM (active). The outcome [9] was “inactive”.
In the case of O=C(OCc1ccccc1)c1cccnc1, the Potency [6] is reported as “inactive”.
In the case of COc1ccc2nc(NC(=O)Nc3ccccc3)sc2c1, the outcome [8] is reported as “inactive”, the Potency [5] is reported as “inactive” and the outcome [1] is reported as “inactive”. The outcome [9] was “inactive”, the Potency [6] was “inactive” and the Potency [7] was 13.8 µM (active).
In the case of Oc1ccc(/C=C/c2cc(O)cc(O)c2)cc1, the outcome [11] is reported as “inactive”, the outcome [12] is reported as “inactive” and the outcome [8] is reported as “inactive”. For the same molecule, the outcome [13] was “inactive”, the Potency [5] was “inactive” and the outcome [1] was “inactive”. The outcome [14] was “inactive”, the Potency [2] was 9340 nM (active) and the Potency [4] was 18.8 µM (active) and 11.8 µM (active). The outcome [15] was “inactive” and the outcome [16] was “inactive”.
For CC/C=C\C/C=C\C/C=C\CCCCCCCC(=O)O, the activity change, negative = inhibition [1] was -26.6% [at 3.88 µM].
With CCC(C)[C@@H](N)C(=O)O (some centres not stated) the outcome [1] was “inactive”.
In the case of O=C(OCc1ccccc1)c1ccc(O)cc1, the outcome [8] is reported as “inactive”, the Potency [5] is reported as “inactive” and the outcome [9] is reported as “inactive”.
In the case of O=C(O)Cc1cc(I)c(Oc2ccc(O)c(I)c2)c(I)c1, the Potency [5] is reported as “inactive”, the outcome [1] is reported as “inactive” and the Potency [2] is reported as 20500 nM (active).
In the case of CCCCC[C@H](O)/C=C/[C@H]1[C@H](O)CC(=O)[C@@H]1CCCCCCC(=O)O, the activity change, negative = inhibition [1] is reported as -7.33% [at 3.88 µM], the Potency [2] is reported as 66.1 nM (active) and the Potency [4] is reported as 20.9 µM (active).
For COc1ccc(C[C@H](C)NC[C@@H](O)c2ccc(O)c(NC=O)c2)cc1, the Potency [5] was “inactive”.
In the case of C[C@@](Cc1ccc(O)c(O)c1)(NN)C(=O)O, the outcome [17] is reported as “inactive”, the Potency [3] is reported as “inactive” and the max response [18] is reported as -4.61%. The Potency [6] was “inactive”.
In the case of CC1CC(OC(=O)C(O)c2ccccc2)CC(C)(C)C1 (configuration not stated), the Potency [5] is reported as “inactive”, the outcome [15] is reported as “inactive” and the outcome [16] is reported as “inactive”.
For N#Cc1ccc2c(c1)N(CCCN1CCC(O)CC1)c1ccccc1S2, the outcome [1] was “inactive”.
With C=C1[C@H](CO)[C@@H](O)C[C@@H]1n1cnc2c(=O)[nH]c(N)nc21 the Potency [5] was “inactive”, the Potency [6] was “inactive” and the Potency [7] was “inactive”. The Potency [2] was “inactive” and the Potency [4] was “inactive”.
